Screens (PubChem BioAssay)
Many of the other results were omitted from the sample, so hits are more common in it than they were.
mHTT CaM bind: mHTT-calmodulin interaction abrogation; inhibition, % at 15 µM; P42858; AID 1671202; AlphaScreen His-mHTT/GST-CaM binding, luminescence; 190,000 compounds, 3.6% hits;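 note: 0% = both proteins with DMSO and 100% = one protein alone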
Pf apPOL inh: Pf-apPOL DNA polymerase inhibition; Recombinant Pf-apPOL, molecular beacon fluorescence, 1.5 h; inhibition, % at 10 µM; 210,000 compounds, 0.25% hits
Active calls of the source: *; . = no result shown; ! = not active in a repeat. Cut-off read from the data, not from the text of the source: active = inhibition above about 50%; inactive = the rest.

SMILES | mHTT CaM bind | Pf apPOL inh
CC(=O)Nc1ccc(CN(CCN(C)C)Cc2ccccc2)cc1 | 3 | 3
COc1c(Br)cc(Br)cc1/C=C1/C(=O)N(c2ccccc2)N=C1C | 69* | -3
Cc1cccc(COC[C@H](Cc2ccccc2)N2CCN(C(=O)c3cc(Cl)cc(Cl)c3)CCC2=O)c1 | 0 | -2
CCOc1ccc(N2COc3ccc(Cl)cc3C2)cc1 | 81* | -7
CCCCOC(=O)C1C2C=CC3(CN(c4cccc(C)c4)C(=O)C13)O2 (stereo unspecified) | -8 | 1
CCc1cccc(NC(=O)Cn2ccc3sc(C)cc3c2=O)c1 | 1 | 4
O=C(CC1CCCCC1)NCc1ccc2[nH]c3c(c2c1)CCCC3 | 92* | -5
CC(C)Sc1cccc(-c2nnc(NC(=O)c3cc(-c4ccco4)on3)o2)c1 | 37 | -48
Cc1cc(C)c(C#N)c(SC/C=C/c2ccccc2)n1 | -140 | 4
Cc1ccc(-n2c(SCC(=O)NCc3ccco3)nc3n[nH]c(C)c3c2=N)cc1C | 49 | 2
COc1cccc(/C=C2\CCC3=C2OC(N)=C(C#N)C3c2cccc(OC)c2)c1 (stereo unspecified) | 78* | -1
CC(=O)Nc1ccc(S(=O)(=O)Nc2ccc(S(=O)(=O)Nc3ccccc3)cc2)cc1 | 4 | 4
Cc1cccc(Nc2c([N+](=O)[O-])cc([N+](=O)[O-])c3cccnc23)c1 | 33 | -4
Cc1[nH]nc(SCC(=O)Nc2cc(Cl)ccc2O)c1[N+](=O)[O-] | 52* | -7
O=C1N(Cc2ccccc2)c2ccccc2C1(Cc1ccccc1)c1ccccc1 (stereo unspecified) | . | 0
FC(F)(F)c1ccc2c(c1)Nc1ccccc1S2 | . | 12
COC(=O)c1ccc2c(=O)n(-c3cccc(Cl)c3)c(N3CCCC3)nc2c1 | -71 | -1
Fc1ccc(-c2cc3n(c2)CCn2cccc2-3)c(F)c1 | 100* | -2
c1ccc(OCc2nc(-c3cccc(-c4ccn[nH]4)c3)no2)cc1 | 22 | 0
O=C(CCCCC(=O)Nc1ccccn1)Nc1ccccn1 | . | -14
O=[N+]([O-])c1cc(C(F)(F)F)ccc1N1CCc2ccccc21 | 95* | 1
COc1ccc(C2Nc3ccccc3C(=O)N2Cc2ccco2)cc1COc1ccc(Cl)cc1 (stereo unspecified) | 55* | 8
Cc1cccnc1NC(=O)C(C)Oc1cccc(Cl)c1 (stereo unspecified) | 0 | 5
Cc1ccc(-c2nnc(C)c(N3CCC(C)CC3)n2)cc1 | 82* | 0
CN(C)C(=O)c1ccc(-c2nnc(NCc3ccccc3)c3ccccc23)cc1 | 33 | -2
SMILES | mHTT CaM bind | Pf apPOL inh
CC1(C)C(C=C(Cl)Cl)C1C(=O)Nc1ccc(Cl)c(Cl)c1 (stereo unspecified) | -21 | -6
O=C(Nc1ccc2oc(-c3cccnc3)nc2c1)c1cc(I)ccc1Cl | 6 | -6
COC(=O)C(C#N)=CNc1ccsn1 | 12 | .
O=C(O)c1cccc2c1NC(C(=O)O)C1CC=CC21 (stereo unspecified) | 77* | 4
COc1cccc2c1NC(c1cccc(Br)c1)C1CC=CC21 (stereo unspecified) | 53* | -11
COc1ccc(/C=C2\C=C(c3ccccc3)N(c3ccc(O)cc3)C2=O)cc1 | 59* | 2
CCSc1nnc2c(n1)OC(c1ccccn1)Nc1ccccc1-2 (stereo unspecified) | 3 | 93*
Cc1nc2c(C(=O)NC3CCCCC3)cnn2c(C)c1Cc1ccc(Cl)cc1 | -6 | -2
COc1cc(C(Nc2cccc(C)n2)c2ccc3ccc(C)nc3c2O)ccc1O (stereo unspecified) | 97* | -79
CCc1cc(C2CCCN2Cc2cccc(F)c2)on1 (stereo unspecified) | -9 | -1
COc1ccc(NC(=O)N2CCc3c(c(COCc4cccc(F)c4)nn3C)C2)cc1 | 18 | -4
N=c1n(O)c(=N)n(O)c(=N)n1O | -3 | .
COc1ccc(O)c(C=Nc2cc(C(F)(F)F)ccc2Cl)c1 | 1 | -3
O=C(NCc1ccco1)c1cc(-c2ccc(Br)s2)nc2ccccc12 | 35 | -4
CC(=O)Nc1ccc(C=C(C#N)c2ccc([N+](=O)[O-])cc2)cc1 | . | -9
CCNC(=O)C1Cc2ccc(OC)cc2N2CCN(Cc3ccc(F)cc3)CC12 (stereo unspecified) | 42 | -5
COc1ccc(NC(=O)C(=O)c2c(O)[nH]c3ccccc23)cc1Cl | 1 | -4
O=C(Nc1ccccc1C(=O)NCc1ccccc1)c1ccc(CN2CCOCC2)cc1 | 17 | 15
Cn1nc(C(=O)N2CCc3nc4cc(-c5ccccc5)[nH]n4c(=O)c3C2)c2ccccc21 | 50 | 19
COC(=O)C1CN(Cc2ccc(F)cc2)CCS(=O)(=O)N1Cc1ccc(C)cc1 (stereo unspecified) | 50* | -2
O=c1oc2ccc([N+](=O)[O-])cc2cc1-c1nc2ccccc2[nH]1 | 5 | -2
COc1ccc(S(=O)(=O)NCC2(O)CCOCC2)cc1OC | -15 | -4
CCOc1ccccc1/C=C1\C(=O)Nc2ccc(F)cc21 | 96* | -7
COc1cccc2c1OC(c1cccc(Cl)c1)N1N=C(c3ccco3)CC21 (stereo unspecified) | 12 | -28
CC(=O)Nc1ccc(-c2noc(C3CCN(C(=O)CNC(=O)c4ccccc4)CC3)n2)cc1 | -7 | -4
SMILES | mHTT CaM bind | Pf apPOL inh
CC1=NN(c2ccccc2)C(=O)C1 | . | -3
COc1ccc(NCc2ccc([N+](=O)[O-])s2)cc1OC | 65* | 4
CCOc1cc(Br)c(C=O)cc1OC | -4 | -1
c1ccc(-n2cnnc2C2CCCCN2Cc2ccncc2)cc1 (stereo unspecified) | 1 | -1
Cc1ccc([C@H]2C[C@H](n3cc(C4CC4)nn3)[C@@H](O)CN2Cc2cccs2)cc1 | 80* | -3
O=C1c2ccccc2C(=O)c2c1oc1c3c(ccc21)OCN(CC1CCCO1)C3 (stereo unspecified) | 40 | 10
Cc1cccc(CNC(=O)c2nn(C)c3c2CN(C(=O)C2CCCCC2)CC3)c1 | 36 | -4
COc1cc2c(cc1OC)C(c1cccc(Cl)c1Cl)CC(=O)N2 (stereo unspecified) | 9 | -5
Cn1nc(-c2nc(-c3cccc(F)c3)no2)c2c1CCN(C(=O)c1cccc(F)c1)C2 | 4 | -6
CCc1cccc(NC(=O)C2CCN(c3c(C#N)cnc4ccccc34)CC2)c1 | 7 | 2
Cc1cccc(N2CCN(C(=O)c3cn4c(n3)CCCC4)CC2)c1C | 54* | 0
COc1ccc(C=Nc2ccc(Nc3ccccc3)cc2)cc1O | 87* | -57
O=S(=O)(O)c1cc(-c2nnc(-c3ccccn3)nc2-c2ccc(S(=O)(=O)O)o2)co1 | 100* | .
O=C1C(=Cc2ccco2)Oc2cc(OCc3ccc(Br)cc3)ccc21 | 21 | 7
CN(C)CCCN(C(=O)c1nc2ccccc2s1)c1nc2c(Cl)cccc2s1 | 25 | 11
CC1=C(C#N)C(=O)NC(=O)/C1=C\c1ccc(-c2ccc(Cl)cc2Cl)o1 | 71*! | -4
Fc1cccc(CN2CCc3nc(N4CCN(c5ccccc5F)CC4)ncc3C2)c1 | 3 | 3
Cc1c(C(=O)N2CCC(c3nnc(C(C)C)o3)CC2)cnn1-c1ccccc1 | -1 | 0
